Among all 300,000 compounds or so, about 2,700 (0.9%) were called active. This is one part of a sample in which actives are shown more often than they occur.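 The calls were made as follows: active = mean inhibition of at least 30% with at least half of replicates also reaching 30%; inconclusive = no clear call, values can overlap the other calls; inactive = the rest.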
Target: Golgi-associated PDZ and coiled-coil motif-containing protein (Homo sapiens) (UniProt Q9HD26)
Assay: blockade of CAL PDZ-reporter peptide interaction – biochemical, fluorescence polarization, untagged CAL PDZ, HTS, primary screen (AID 602252);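 also: 0% = DMSO neutral control and 100% = excess unlabeled competitor peptide PRC23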
Conditions: purified CAL PDZ, TMR-peptide fluorescence polarization, 1 h; at 24.9 µM; hits give high values

inhibition, inactive:
CCCCN1CC(COCc2ccccc2)OCCS1(=O)=O (configuration not stated) -4.9%
O=C1[C@@H](c2ccccc2)[C@@H](c2ccccc2)N1c1cccnc1 -3.46%
COc1ccccc1CNC(=O)c1ccc(Cl)c(S(=O)(=O)N2CCCC2)c1 -2.41%
CC1Cc2ccccc2N1S(=O)(=O)c1cccc(C(=O)NCC(c2ccco2)N2CCCC2)c1 (configuration not stated) 1.18%
COc1cccc(CC(=NO)c2cccc(OC)c2)c1 -7.29%
CC(=O)Nc1ccc(C(=O)Nc2cc(S(=O)(=O)N3CCOCC3)ccc2N2CCOCC2)cc1 -4.08%
COc1cc(/C=C/C(=O)Nc2ccc(OC)c(S(=O)(=O)N3CCOCC3)c2)ccc1OCC#N -3.83%
CCCC(O)(c1ccccc1)C(c1ccccc1)c1ccccn1 (configuration not stated) -2.63%
CC(Oc1ccc2c(-c3ccccc3)cc(=O)oc2c1)C(=O)NC(Cc1c[nH]c2ccccc12)C(=O)O (configuration not stated) 1.66%
C(#CCN1CCOCC1)CCCN1CCOCC1 -3.29%
NN=C(NN=Cc1ccccc1)c1ccccc1 -2.94%
COc1ccc(-c2ccc3c(c2)C2CC3CCN2CCC#N)cc1 (configuration not stated) -7.19%
Cc1ccc(CNC(=O)Cn2cnc3c(NCc4ccccc4)ncnc32)o1 -0.092%
COc1cc(OC)cc(-c2sc3ccc(OC)cc3c2-c2ccc3cc[nH]c3c2)c1 -4.97%
COc1cc(C(=O)OCc2cc(=O)n3ccsc3n2)ccc1OC(C)C -4.78%
CC(C)NC(=O)Nc1cccc2c1O[C@@H](CN(C)S(=O)(=O)c1ccc(F)cc1)[C@@H](C)CN([C@H](C)CO)C2=O -0.185%
COc1cccc(C(=O)N2CCCC(CCC(=O)NCc3ccc(F)c(F)c3)C2)c1 (configuration not stated) -10.1%
CCCCCCCCNS(=O)(=O)CCNC1CCCCC1 0.068%
O=C(C[C@H]1C[C@H](C(=O)N2CCOCC2)[C@@]2(CCC3CCCC3)c3[nH]c4ccc(Cl)cc4c3CCN2C1=O)NCc1ccco1 4.95%
O=C(CNC(=O)c1ccc(F)cc1)c1ccccc1 -6.34%
O=S(=O)(Nc1ccc2ccccc2c1)N1CCCCC1 -5.99%
O=C1/C(=C\c2ccc([N+](=O)[O-])cc2)CS(=O)(=O)C/C1=C/c1ccc([N+](=O)[O-])cc1 -4.54%
COc1ccccc1N1CCN(S(=O)(=O)c2ccc(Cl)cc2)CC1 -4.05%
FC(F)(F)c1ccc(-c2cccc3c2C2CC3CCN2Cc2ccccc2)cc1 (configuration not stated) -2.76%
CCN(CC)S(=O)(=O)c1ccc(N2CCOCC2)c(NC(=O)C(C)Oc2ccc(F)cc2)c1 (configuration not stated) -9.92%
CC1CN(C(=O)c2ccc([N+](=O)[O-])s2)CC(C)O1 (configuration not stated) 0.023%
Cc1nc2ccc(NC(=O)c3cccc(S(=O)(=O)N4CCOCC4)c3)cc2s1 -4.38%
COC(=O)Cc1c(-c2[nH]c3ccccc3c2CC(=O)OC)[nH]c2ccccc12 -2.69%
O=C(Cn1cnc2c(OCc3ccccc3)ncnc21)NCc1nc2ccccc2[nH]1 9.79%
Cc1ccccc1NC(=O)NC1(C(=O)N2CCCC2)CCCCC1 -0.684%
COc1cc(C(=O)NC2CCN(C)CC2)ccc1Nc1ncc2c(n1)N(C1CCC(O)CC1)CCC(=O)N2C (configuration not stated) -0.543%
O=C1NC(c2ccccc2)Cc2ccncc21 (configuration not stated) 0.221%
CC(C(=O)N1CCOCC1)N1c2cccc3cccc(c23)S1(=O)=O (configuration not stated) 0.599%
NC(=S)N/N=C/c1ccc([N+](=O)[O-])cc1 1.65%
O=C1C(Cl)=C(Oc2ccccc2)C(=O)c2ccccc21 6.75%
COc1ccc(Cl)cc1NC(=O)C1CC(=O)N(c2ccc(F)cc2)C1 (configuration not stated) -7.15%
CCCNC(=O)CCc1c(C)nc2c(c(C)nn2-c2ccccc2)c1C -0.965%
O=C(Oc1ccccc1Cl)c1ccc(N2CCOCC2)c([N+](=O)[O-])c1 -0.07%
Cc1ccc(C(=O)Nc2ccc3c(c2)OCCO3)cc1S(=O)(=O)N1CCOCC1 -4.3%
Cc1csc(NC(=O)C2CCN(S(=O)(=O)c3ccccc3)CC2)n1 3.13%
O=C(CSc1nc2ccccc2c(=O)n1Cc1ccc(F)cc1)NCC1CCCO1 (configuration not stated) 0.714%
CCCNC(=O)c1c(Cl)cnn1-c1ccc(C)cc1 4.34%
COc1ccc(S(=O)(=O)N2CCc3ccccc32)cc1C(=O)Nc1cc(S(C)(=O)=O)ccc1Cl -5.31%
O=C(Nc1ccn(CCCNCc2ccc3[nH]ccc3c2)c(=O)n1)OCc1ccccc1 -6.18%
COc1ccc(-c2ccc(CCC(=O)O)n2-c2ccc(O)cc2)cc1 -0.609%

inhibition, active:
Cc1cccc(NC(=O)/C(=C\c2ccco2)NC(=O)c2ccccc2)c1 79.4%
COc1ccc(Nc2ncnc3sc(-c4ccccc4)cc23)c(OC)c1 179%
C=CCNc1cnn(-c2ccc(C)cc2)c(=O)c1Cl 82%
Cc1ccc(OCC(=O)Nc2ccc(C(=O)O)cc2NC(=O)COc2ccc(C)c(C)c2)cc1C 56.8%
CCOC(=O)c1sc2nc(CSc3ccccc3)[nH]c(=O)c2c1C 82.4%
Cc1ncoc1C(=O)NCCC(c1ccccc1)c1ccccc1 56.7%
O=C(CNC(=O)c1ccccc1F)c1ccc(Br)cc1 57.3%
Cc1ccc(OCC(=O)Nc2ccc(-c3nc4ncccc4o3)cc2)cc1 46%
COc1ccc(/C=C/c2noc(-c3ccccc3OC(C)=O)n2)cc1 87%
CSc1ncccc1C(=O)NCC(c1ccco1)N1CCCCC1 (configuration not stated) 63.8%
CC(=O)N1CCN(C(=O)C2(NC(=O)Nc3ccc(C)cc3)CCCCC2)CC1 48%
CN(C(=O)c1ccno1)c1nnc(-c2cccnc2)s1 79.5%
